# Assay outcomes (PubChem)
# HSP90 inh: HSP90 inhibitors, primary screen, cell lysate, luminescence | actives 0.91% (n = 290,000) | Rabbit reticulocyte lysate, luciferase refolding luminescence, 3 h | inhibition, % at 5.6 µM | Heat shock protein HSP 90 (rabbit reticulocyte lysate; luciferase refolding) | AID 1789, 2009;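 active = inhibition above the screen-wide mean plus 3 SD, computed separately per campaign, cut at about 16% in these data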;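 also: 0% = DMSO wells and 100% = 60 µM geldanamycin wells; inhibitors lower the luminescence because luciferase stays unfolded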
# HIF-2a block: HIF-2a reporter inhibitors, primary screen, luminescence, 786-0 RCC cells. 786-0 RCC cells HIF-2a reporter, luciferase luminescence, overnight. inhibition, % at 18.8 µM. actives 0.72% (n = 360,000). AID 624352, 2012;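 active = inhibition of the luminescence signal of 40% or more relative to plate controls, in a single-dose primary screen at 18.75 µM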
# TROY signal inh: inhibitors of TROY-driven NF-kB signaling, primary screen, Q293 LMP1-TROYcd cells, NF-kB luciferase, uHTS; Q293 LMP1-TROYcd NF-kB luciferase reporter, 4 h; inhibition, % at 10 µM; actives 0.98% (n = 360,000);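 active = compounds whose plate-normalised and pattern-corrected inhibition of the luciferase reporter signal at the single screening dose is 50% or more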
# aSyn 5UTR inh: MLPCN primary screen, SNCA 5' untranslated region; alpha-synuclein 5'UTR reporter, inhibitor activity; inhibition, % (tested at 7.5 µM); actives 0.82% (n = 300,000); AID 1813, 2009; in the data active = inhibition above about 60%;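 also: H4 neuroglioblastoma cells stably carrying SNCA 5'UTR luciferase fusion; 0% = DMSO wells and 100% = positive control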
# TRAIL sens C8: viability loss with TRAIL in NB7+C8 cells, primary screen, TRAIL sensitizer project, cell-based, ATPlite luminescence. actives 1% (n = 360,000). inhibition (viability loss, TRAIL sensitization), % at 10 µM;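 active = compounds causing at least 50% loss of cell viability in the single-dose screen, relative to plate controls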
# TWEAK-Fn14 inh: inhibitors of TWEAK-Fn14 signaling, primary screen, luciferase reporter cells, uHTS. TWEAK-stimulated Fn14 reporter cells, luciferase luminescence, 8 h. inhibition, % at 10 µM. actives 2% (n = 360,000); in the data active = inhibition above about 50%
# * hit, by the source's call; x = no result given. Rows were chosen to be rich in hits. Some 3.9% of all compounds tested hit in one or more screens of this group.
SMILES,HSP90 inh,HIF-2a block,TROY signal inh,aSyn 5UTR inh,TRAIL sens C8,TWEAK-Fn14 inh
Cc1cc(C(=O)COC(=O)/C=C/c2ccco2)c(C)n1C,x,-53,0,x,11,15
c1ccc(COc2cccc(-c3cc4nc(NCc5ccc6c(c5)OCO6)ccn4n3)c2)cc1,x,-204,-33,x,5,21
CN(CCc1ccccc1)C(=O)c1cccc(NC(=O)Cc2cccc(NC(=O)C3CCCN(C(=O)C4CCCC4)C3)c2)c1 (configuration not stated),x,9,22,x,14,9
O=C1c2ccccc2C(c2nnnn2-c2ccc3c(c2)OCCO3)N1CCOc1ccccc1 (configuration not stated),x,-45,-24,x,2,-17
CC(=O)c1c(C)nc2ccccn12,-3,17,0,2,-9,8
COc1ccc2[nH]c3c(N4CCN(Cc5ccc6c(c5)OCO6)CC4)ncnc3c2c1,1,26,51*,-6,-2,38
COC(=O)c1ccc(NC(=O)c2cccc(N3C(=O)CCC3=O)c2)cc1,x,2,-11,x,-6,5
N#C/C(=C\c1cn(Cc2ccccc2)c2ccccc12)C(=O)NCc1ccco1,3,0,0,68*,20,-85
O=C1/C(=C\c2ccc([N+](=O)[O-])cc2)CCc2ccccc21,2,-121,55*,-60,78*,86*
CCCCN(CCCC)S(=O)(=O)c1ccc(NC(=O)c2ccc([N+](=O)[O-])cc2Cl)cc1,3,-22,31,42,20,63*
CCOC(=O)C1=CCN(S(=O)(=O)c2ccc(C)cc2)C1c1ccc(C(C)C)cc1 (configuration not stated),x,-17,4,x,5,8
O=C(NC1c2ccccc2Oc2ccccc21)c1ccc([N+](=O)[O-])cc1,x,9,-25,x,10,-36
Cn1c(=O)n(CCc2ccccc2)c(=O)c2c1nc1n2CCCN1CCc1ccccc1,-1,8,37,29,45*,47
COc1cccc2sc(Nc3nc(-c4ccccn4)cs3)nc12,-1,-299,-22,52,28,104*
CC(=O)c1c(C)[nH]c(C(=O)Nc2ccc(N3CCCCCC3)cc2)c1C,x,5,46,x,-3,72*
CN(C)CCNc1ncnc2c1ncn2[C@H]1CN(Cc2ccco2)C[C@@H](CO)O1,x,17,3,x,-1,-2
CN(Cc1ccccc1)C(=O)c1cccc(NC(=O)Cc2ccc(NC(=O)C3CCCN(C(=O)C4CCCC4)C3)cc2)c1 (configuration not stated),x,20,13,x,8,-20
CC1=C(SCc2ccccc2)C(=O)c2ccccc2C1=O,x,29,38,x,51*,88*
O=C(COC(=O)c1nc(Cl)c(Cl)c(Cl)c1Cl)c1ccc[nH]1,x,-15,67*,-31,4,49
CCCCc1c(-c2ccccc2Br)ncn1CCc1ccccc1OC,x,-55,41,x,25,47
CC(C)N1C(=O)c2ccccc2NC(=O)C1C(=O)NCc1ccccc1 (configuration not stated),x,7,x,x,-4,x
CCN(CC(=O)NCc1ccc(Cl)cc1)C(=O)CN1C(=O)NC(CC)(c2ccccc2)C1=O (configuration not stated),-4,11,-10,14,1,91*
COC(=O)c1ccc(COc2ccc(NC(C)=O)cc2)o1,0,1,5,10,18,-7
O=C1OC(/C(=C\Nc2cc(Cl)ccc2O)[N+](=O)[O-])c2ccccc21 (configuration not stated),38*,17,5,-102,-4,34
CCCCCCCCCCOC(=O)Cn1c(COc2ccccc2C)[n+](C)c2ccccc21,6,2,52*,25,49,92*
SMILES,HSP90 inh,HIF-2a block,TROY signal inh,aSyn 5UTR inh,TRAIL sens C8,TWEAK-Fn14 inh
COC(=O)C1(C(=O)OC)C[C@H](c2cccs2)N(Cc2ccccc2OC)[C@@H]1c1ccc(F)cc1,x,7,x,x,14,x
Cc1cc(C)nc(N2N=C(c3ccccc3)CC2=O)n1,2,-18,-10,-3,3,-24
CCOC(=O)N1CCN(c2ccc(S(=O)(=O)N3CCOCC3)cn2)CC1,x,1,6,x,-23,8
CC(Sc1nnc(CN2CCCC2)n1Cc1ccccc1)C(=O)Nc1ccccc1 (configuration not stated),x,0,66*,x,6,4
C/C=C/c1ccc(OCCCNCC(C)O)c(OC)c1 (configuration not stated),6,13,x,3,3,86*
CC(=O)c1sc(Nc2ccc(Oc3ccccc3)cc2)nc1C,x,-292,-1,x,35,9
O=C(N/N=C/C(Cl)=C/c1ccccc1)c1ccccn1,4,-250,-45,-66,56*,-2
